Laboratory results reported in PubChem BioAssay AID1159580 (chemical genetic matrix, 2015).
“And” between values parts separate entries of the source, which are not always exact repeats. Identical values can stand only once. Screen size: about 5,500 compounds; about 2,000 (36%) were called active. Roughly 18% stayed inconclusive and do not appear here. Rule as the data show it: active = normalized growth mostly below about 0.91 (no sharp cut-off); inconclusive = no clear call, values can overlap the other calls; inactive = mostly above about 0.92. The list shows a part of the results.

Test: chemical genetic growth profiling, strain panel (AID 1159580);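 also: tested at 20 µM; growth read once vehicle control cultures reached saturation at 30 °C; 1 = growth at the plate median or of vehicle wells; lower values mean less growth of the strain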
Conditions: growth OD

Measured: normalized growth

CCCn1c(=O)c2[nH]c(C3CCCC3)nc2n(CCC)c1=O
inactive: S. cerevisiae deletion strains, locus YJR043C, strain POL32, hits give low values 0.989 | S. cerevisiae deletion strains, locus YJR075W, strain HOC1, hits give low values 0.968 and 0.985 | S. cerevisiae deletion strains, locus YKL009W, strain mrt4, hits give low values 0.966 | S. cerevisiae deletion strains, locus YKL068W, hits give low values 0.965 | S. cerevisiae deletion strains, locus YKL085W, strain MDH1 (second series), hits give low values 0.994 | S. cerevisiae deletion strains, locus YKL085W, strain MDH1, hits give low values 0.994 | S. cerevisiae deletion strains, locus YKL160W, strain elf1, hits give low values 0.996 | S. cerevisiae deletion strains, locus YKL190W, strain CNB1, hits give low values 0.981 | S. cerevisiae deletion strains, locus YKR001C, strain vps1, hits give low values 0.964 | S. cerevisiae deletion strains, locus YKR026C, strain gcn3, hits give low values 0.998 | S. cerevisiae deletion strains, locus YKR091W, strain srl3, hits give low values 0.982 | S. cerevisiae deletion strains, locus YLL001W, strain dnm1, hits give low values 0.986 | S. cerevisiae deletion strains, locus YLL026W, hits give low values 0.974 | S. cerevisiae deletion strains, locus YLL041C, strain sdh2, hits give low values 0.979 | S. cerevisiae deletion strains, locus YLR027C, strain aat2, hits give low values 0.987 | S. cerevisiae deletion strains, locus YLR039C, strain RIC1, hits give low values 0.881 | S. cerevisiae deletion strains, locus YLR058C, strain SHM2, hits give low values 0.982 | S. cerevisiae deletion strains, locus YLR102C, strain apc9, hits give low values 0.957 | S. cerevisiae deletion strains, locus YLR221C, strain rsa3, hits give low values 1 | S. cerevisiae deletion strains, locus YLR258W, strain gsy2, hits give low values 0.963 | S. cerevisiae deletion strains, locus YLR262C, strain YPT6 (second series), hits give low values 0.965 | S. cerevisiae deletion strains, locus YLR262C, strain YPT6, hits give low values 0.854 | S. cerevisiae deletion strains, locus YLR268W, strain sec22, hits give low values 0.957 | S. cerevisiae deletion strains, locus YLR320W, strain mms22, hits give low values 0.974 | S. cerevisiae deletion strains, locus YLR330W, strain CHS5, hits give low values 0.98 | S. cerevisiae deletion strains, locus YLR342W, strain FKS1 (second series), hits give low values 0.979 | S. cerevisiae deletion strains, locus YLR342W, strain FKS1, hits give low values 0.987 | S. cerevisiae deletion strains, locus YLR357W, strain rsc2, hits give low values 0.986 | S. cerevisiae deletion strains, locus YLR370C, strain arc18, hits give low values 0.986 | S. cerevisiae deletion strains, locus YLR371W, strain rom2, hits give low values 0.951 | S. cerevisiae deletion strains, locus YLR384C, strain iki3, hits give low values 0.995 | S. cerevisiae deletion strains, locus YLR418C, strain cdc73, hits give low values 1.01 | S. cerevisiae deletion strains, locus YML016C, strain PPZ1, hits give low values 0.992 | S. cerevisiae deletion strains, locus YML032C, strain rad52, hits give low values 0.959 | S. cerevisiae deletion strains, locus YML120C, strain ndi1, hits give low values 0.997 | S. cerevisiae deletion strains, locus YML124C, strain tub3, hits give low values 0.972 | S. cerevisiae deletion strains, locus YMR058W, strain fet3, hits give low values 1 | S. cerevisiae deletion strains, locus YMR078C, strain ctf18, hits give low values 0.972 | S. cerevisiae deletion strains, locus YMR125W, strain sto1, hits give low values 0.994 | S. cerevisiae deletion strains, locus YMR129W, hits give low values 0.968 | S. cerevisiae deletion strains, locus YMR205C, strain PFK2, hits give low values 0.967 | S. cerevisiae deletion strains, locus YMR223W, strain ubp8, hits give low values 0.97 | S. cerevisiae deletion strains, locus YMR231W, strain pep5, hits give low values 0.994 | S. cerevisiae deletion strains, locus YMR263W, strain SAP30, hits give low values 0.993 | S. cerevisiae deletion strains, locus YMR307W, strain GAS1, hits give low values 0.947 | S. cerevisiae deletion strains, locus YNL067W, strain RPL9B, hits give low values 0.986 | S. cerevisiae deletion strains, locus YNL071W, strain lat1, hits give low values 0.997 | S. cerevisiae deletion strains, locus YNL128W, strain TEP1, hits give low values 1 | S. cerevisiae deletion strains, locus YNL153C, strain GIM3, hits give low values 0.998 and 0.965 | S. cerevisiae deletion strains, locus YNL175C, strain NOP13, hits give low values 0.977 | S. cerevisiae deletion strains, locus YNL197C, strain WHI3, hits give low values 0.976 | S. cerevisiae deletion strains, locus YNL209W, strain ssb2, hits give low values 0.994 | S. cerevisiae deletion strains, locus YNL224C, strain SQS1, hits give low values 0.975 | S. cerevisiae deletion strains, locus YNL233W, strain BNI4, hits give low values 0.991 | S. cerevisiae deletion strains, locus YNL248C, strain rpa49, hits give low values 0.992 | S. cerevisiae deletion strains, locus YNL250W, strain rad50, hits give low values 0.973 | S. cerevisiae deletion strains, locus YNL271C, strain bni1, hits give low values 0.974 | S. cerevisiae deletion strains, locus YNL298W, strain CLA4, hits give low values 0.972 | S. cerevisiae deletion strains, locus YNL307C, strain MCK1, hits give low values 0.97 | S. cerevisiae deletion strains, locus YNL322C, strain KRE1 (second series), hits give low values 0.986 | S. cerevisiae deletion strains, locus YNL322C, strain KRE1, hits give low values 0.984 and 0.987 | S. cerevisiae deletion strains, locus YNR049C, strain mso1, hits give low values 0.984 | S. cerevisiae deletion strains, locus YNR052C, strain pop2, hits give low values 0.975 | S. cerevisiae deletion strains, locus YOL006C, strain TOP1, hits give low values 0.986 | S. cerevisiae deletion strains, locus YOL012C, strain htz1 0.878 | S. cerevisiae deletion strains, locus YOL147C, strain pex11, hits give low values 0.962 | S. cerevisiae deletion strains, locus YOR001W, strain rrp6, hits give low values 0.995 | S. cerevisiae deletion strains, locus YOR061W, strain CKA2, hits give low values 0.995 | S. cerevisiae deletion strains, locus YOR069W, strain VPS5, hits give low values 0.989 | S. cerevisiae deletion strains, locus YOR070C, strain gyp1, hits give low values 0.993 | S. cerevisiae deletion strains, locus YOR080W, strain dia2, hits give low values 0.984 | S. cerevisiae deletion strains, locus YOR083W, strain WHI5 (second series), hits give low values 0.989 | S. cerevisiae deletion strains, locus YOR083W, strain WHI5, hits give low values 1.01 | S. cerevisiae deletion strains, locus YOR106W, strain vam3, hits give low values 0.996 | S. cerevisiae deletion strains, locus YOR136W, strain idh2, hits give low values 0.954 | S. cerevisiae deletion strains, locus YOR144C, strain elg1, hits give low values 0.965 | S. cerevisiae deletion strains, locus YOR184W, strain ser1, hits give low values 0.955 | S. cerevisiae deletion strains, locus YOR265W, strain rbl2, hits give low values 0.991 | S. cerevisiae deletion strains, locus YOR270C, strain vph1, hits give low values 0.998 | S. cerevisiae deletion strains, locus YOR290C, strain snf2, hits give low values 0.923 | S. cerevisiae deletion strains, locus YOR316C, strain cot1, hits give low values 0.977 | S. cerevisiae deletion strains, locus YPL051W, strain arl3, hits give low values 0.987 | S. cerevisiae deletion strains, locus YPL055C, strain LGE1, hits give low values 0.976 | S. cerevisiae deletion strains, locus YPL078C, strain atp4, hits give low values 0.994 | S. cerevisiae deletion strains, locus YPL106C, strain sse1, hits give low values 0.976 | S. cerevisiae deletion strains, locus YPL240C, strain hsp82, hits give low values 0.983 | S. cerevisiae deletion strains, locus YPL241C, strain CIN2, hits give low values 0.954 and 1.01 | S. cerevisiae deletion strains, locus YPR119W, strain clb2, hits give low values 0.967 | S. cerevisiae deletion strains, locus YPR141C, strain kar3, hits give low values 0.977 | S. cerevisiae deletion strains, locus YPR163C, strain tif3, hits give low values 0.969 | S. cerevisiae deletion strains, locus YPR167C, strain met16, hits give low values 0.982 | S. cerevisiae deletion strains, strain wtn01, hits give low values 0.98 | S. cerevisiae strains, strain wild type, hits give low values 0.981
